Source: PubChem BioAssay AID687001 (Broad Institute, 2013)
Entries with a potency or affinity are not part of this list. Activity calls are given as the source filed them.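 How the source made its calls: active means signal-lowering compounds whose fitted half-maximal concentration is at or below twice the top tested dose in every run; inconclusive means runs disagree, flat 30 to 70% inhibition, or poor curve fit; inactive means the rest.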

Target: Protein S100-A4 (Homo sapiens) (UniProt P26447)
Experiment: S100A4-myosin IIA binding inhibitor potency, dose response, biochemical, fluorescence polarization, cherry-picked hits (AID 687001)
Conditions: FP, S100A4/TAMRA-myosin IIA peptide binding; series mostly up to 11 µM

Protein S100-A4 (Homo sapiens), sequence (P26447 whole entry, looked up): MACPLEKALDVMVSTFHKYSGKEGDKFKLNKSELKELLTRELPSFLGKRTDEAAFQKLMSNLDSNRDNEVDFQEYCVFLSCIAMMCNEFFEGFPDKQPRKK

outcome, inactive:
Cc1ccccc1OCC(=O)Nc1ccc(S(=O)(=O)N2CCCC2)cc1, Cc1ccc(S(=O)(=O)N[C@H]2C=C[C@H](CC(=O)O)O[C@@H]2CO)cc1, COCCOC(=O)c1nccnc1C(=O)Nc1ccc(S(=O)(=O)N2CCOCC2)cc1, O=C(c1ccccc1)c1ccc(C(=O)N2CCN(c3ccccc3O)CC2)cc1, COc1ccccc1CN1CCNC(=O)C1CC(=O)NCCCN1CCOCC1 (stereo unspecified), C/C=C/c1ccc([C@H]2[C@@H](CO)N(C(=O)Nc3ccccc3F)[C@H]2C#N)cc1, COCC#Cc1cnc2c(c1)C(=O)N([C@H](C)CO)C[C@H](C)[C@H](CN(C)C(=O)C1CCC1)O2, CN(C)C(CNC(=O)CCc1nc2cc(Cl)ccc2n(Cc2ccccc2)c1=O)c1ccccc1 (stereo unspecified), O=C(COC(=O)/C=C/c1ccc(Br)o1)Nc1ccc2[nH]c(=O)[nH]c2c1, Nc1[nH]c(C(=O)c2ccccc2)c(-c2ccccc2C(F)(F)F)c1C(=O)NCc1cccc2ccccc12, N#C[C@@H]1[C@H](c2ccccc2C2=CCCCC2)[C@H](CO)N1C(=O)NC1CCCC1, COc1ccc(Cl)cc1NC(=O)CN(C)C(=O)CCCc1c[nH]c2ccccc12, CCCN(CCC)Cc1cc(=O)oc2cc(C)c(C)cc12, COC(=O)c1sccc1NC(=O)Nc1ccc(C)c(C)c1, CCC(=O)N1CC(=O)N2[C@H](CO)[C@H](c3ccc(C#CC4CCCC4)cc3)[C@H]2C1, C[C@H]1CCCCO[C@H](CN(C)S(=O)(=O)c2ccc(F)cc2)[C@@H](C)CN([C@@H](C)CO)C(=O)c2cc(NS(=O)(=O)c3ccccc3)ccc2O1
